{"source": "PubChem BioAssay", "note": "Activity calls are given as the source filed them. How the calls were made is not given here.", "data": [{"biological_target": "Pantothenate synthetase (Mycobacterium tuberculosis (strain ATCC 25618 / H37Rv)) (UniProt P9WIL5)", "sequence (P9WIL5 whole entry, looked up)": "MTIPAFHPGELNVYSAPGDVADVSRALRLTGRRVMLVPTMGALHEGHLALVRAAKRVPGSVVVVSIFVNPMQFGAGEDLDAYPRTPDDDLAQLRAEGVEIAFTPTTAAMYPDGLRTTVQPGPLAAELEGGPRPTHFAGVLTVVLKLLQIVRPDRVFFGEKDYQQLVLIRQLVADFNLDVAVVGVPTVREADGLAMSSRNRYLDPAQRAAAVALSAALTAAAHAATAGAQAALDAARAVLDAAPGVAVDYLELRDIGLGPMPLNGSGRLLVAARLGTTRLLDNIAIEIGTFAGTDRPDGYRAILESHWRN", "assay": "Recombinant Mtb pantothenate synthetase (PanC) inhibitors, coupled enzyme, confirmatory (AID 375);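 further: 0% = full reaction with vehicle and 100% = no enzyme background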", "conditions": "coupled enzyme assay; at 10 µM, active compounds read high", "values": [{"compound": "CCCCc1ccc(NC(=O)c2c(C)noc2C)cc1", "inhibition": "8% (inactive)"}, {"compound": "CCc1cc(-c2[nH]ncc2-c2ccc3c(c2)OCO3)c(O)cc1O", "inhibition": "0% (inactive)"}, {"compound": "CCOc1ccccc1OCCCCN1CCCC1", "inhibition": "9% (inactive)"}, {"compound": "COC(=O)[C@H](C)NC(=O)Nc1cccc(C(F)(F)F)c1", "inhibition": "0% (inactive)"}, {"compound": "COc1ccc(Cn2nnnc2C(c2cccnc2)N2CCN(c3ccc(O)cc3)CC2)cc1", "note": "(configuration not stated)", "inhibition": "0% (inactive)"}, {"compound": "COc1ccc(Cn2c(=O)[nH]c3cc(C(=O)NCCCN4CCCC4)ccc3c2=O)cc1", "inhibition": "5% (inactive)"}, {"compound": "Cc1cc(NC(=O)COC(=O)C2COc3ccccc3O2)no1", "note": "(configuration not stated)", "inhibition": "4% (inactive)"}, {"compound": "CCn1c(=N)n(CC(=O)c2ccco2)c2ccccc21", "inhibition": "0% (inactive)"}, {"compound": "O=C(/C=C/N1CCOCC1)c1ccc(-c2ccccc2)cc1", "inhibition": "4% (inactive)"}, {"compound": "CCOCCCNC(=O)C1CCC(=O)N1CCc1ccccc1", "note": "(configuration not stated)", "inhibition": "5% (inactive)"}, {"compound": "S=c1[nH]nc(-c2ccccc2)n1C1C=CCCC1", "note": "(configuration not stated)", "inhibition": "0% (inactive)"}, {"compound": "CCCCCOc1ccc(C2NC(=O)NC2=O)cc1", "note": "(configuration not stated)", "inhibition": "0% (inactive)"}, {"compound": "Cc1cc(C)c2c(n1)sc1c(N3CCOCC3)ncnc12", "inhibition": "5% (inactive)"}, {"compound": "CC(OC(=O)c1cccc(NS(C)(=O)=O)c1)C(=O)Nc1ccc(N2CCOCC2)cc1", "note": "(configuration not stated)", "inhibition": "0% (inactive)"}, {"compound": "CCC(=O)N1CCN(CCN=CC2=C(O)CC(C)(C)CC2=O)CC1", "inhibition": "0% (inactive)"}, {"compound": "Cc1ccc(-n2ncc3c(=O)[nH]c(SC(C)C)nc32)cc1", "inhibition": "0% (inactive)"}, {"compound": "Cc1cc(NC(=O)COc2cccc3cccnc23)no1", "inhibition": "6% (inactive)"}, {"compound": "CC12CN3CC(C)(CN(C1)C3c1ccc(Br)cc1)C2", "note": "(configuration not stated)", "inhibition": "0% (inactive)"}, {"compound": "CCN(CC)c1ccc(NC(=O)c2[nH]c(C)c(C(C)=O)c2C)c(C)c1", "inhibition": "0% (inactive)"}, {"compound": "CNC(=O)Oc1ccc2c(c1)[C@]1(C)CCN(C)[C@@H]1N2C", "inhibition": "4% (inactive)"}, {"compound": "Cc1cnc(SCCc2ccncc2)nc1C", "inhibition": "2% (inactive)"}, {"compound": "O=C(COc1ccc(F)cc1Br)N1CCc2ccccc21", "inhibition": "10% (inactive)"}]}]}
